D1 PAM = potentiators of human D1 dopamine receptor; HEK293 TREx D1 cells, calcium flux, dopamine EC20 potentiation; potentiation, % at 10 µM; actives 0.036% (n = 360,000); AID 504651; in the data active means potentiation above about 30%; further: 0% is about no effect
DRD3 agonist = activates the human D3 dopamine receptor; P35462; D3R DiscoveRx beta-arrestin cells, luminescence, 90 min; max activation, %; actives 0.58% (n = 410,000); in the data active means max activation above about 30%; further: 0% is about no effect
Target sequence (P35462 whole entry, looked up): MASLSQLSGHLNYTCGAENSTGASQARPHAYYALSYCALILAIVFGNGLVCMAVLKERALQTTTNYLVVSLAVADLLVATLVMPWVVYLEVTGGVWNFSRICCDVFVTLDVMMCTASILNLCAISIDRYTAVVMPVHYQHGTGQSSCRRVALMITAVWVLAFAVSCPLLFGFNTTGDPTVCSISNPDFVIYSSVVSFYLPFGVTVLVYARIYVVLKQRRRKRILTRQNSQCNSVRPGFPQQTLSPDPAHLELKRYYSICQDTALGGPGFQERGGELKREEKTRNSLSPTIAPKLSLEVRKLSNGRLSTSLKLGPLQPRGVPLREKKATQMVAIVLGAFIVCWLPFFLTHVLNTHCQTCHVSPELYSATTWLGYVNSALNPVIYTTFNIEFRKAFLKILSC
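Cells at 1500/well, incubated overnight, then treated with pinned compounds (dopamine as control) for 90 min at 37 degrees C. DiscoveRx reagent added for 30 - 60 minutes at room temperature; luminescence read.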
DRD3 antagonist = D3 dopamine receptor (human) antagonism. max response, negative = inhibition, %. D3R cells, DiscoveRx beta-arrestin luminescence, antagonist mode; hits give low values. P35462. actives 2.5% (n = 360,000). AID 652054; in the data active means max response below about -50%; further: on the % scale 0 is the no-effect control and ±100 the full control effect
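Cells expressing the human receptor were seeded at 1500 cells/well, incubated overnight at 37 degrees C in 5% CO2, then exposed to library compounds with dopamine controls for 90 minutes at 37 degrees C before luminescent detection.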
D1 antagonist = antagonists of human D1 dopamine receptor; activity change, negative = inhibition, % at 10 µM; actives 3.2% (n = 360,000); P21728; HEK293 TREx D1 cells, calcium flux, dopamine EC80; hits give low values; in the data active means activity change below about -30%; further: on the % scale 0 is the no-effect control and ±100 the full control effect
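Tetracycline-induced HEK293 T-REx cells with force-coupled D1 receptor were loaded with a no-wash calcium dye. Compound was added after a 10 s baseline and read kinetically for 180 s; EC80 dopamine was then added and calcium flux followed another 180 s.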
D1 agonist = activates the human D1 dopamine receptor | actives 1% (n = 360,000) | HEK293 T-REx D1 cells, calcium flux, agonist mode | activation, % at 2 µM | AID 504660; in the data active means activation above about 30%; further: 0% is about no effect
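Tetracycline-induced HEK293 TREx D1 cells, force-coupled to calcium signalling, were dye-loaded with a no-wash calcium kit. Compound was pin-added after a 10 s baseline. Fluorescence was read kinetically at 1 cycle/s for 180 s, with calcium rises flagged as agonism.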
Active calls of the source: *; ? = inconclusive; . = no result shown. Shown are actives, neighbours in structure and some others; about 6% of the full set was active somewhere.

SMILES | D1 PAM | DRD3 agonist | DRD3 antagonist | D1 antagonist | D1 agonist
O=C(c1ccccc1)N1CCN(CC(O)COCC2CC=CCC2)CC1 (centres undefined) | 2 | -3 | ? | 5 | 1
Cc1ccc(-n2c(SCC(=O)N3CCOCC3)nnc2-c2ccncc2)cc1 | -5 | 7 | -76* | 4 | 2
Cc1ccc(NC(=O)CCOc2ccccc2)c(C)c1 | 0 | -3 | -7 | 2 | 1
Cc1cc([N+](=O)[O-])cc(C)c1OCC(=O)N/N=C/c1ccc(OC(=O)c2ccccc2Br)cc1 | -4 | 3 | -11 | -33* | 4
CCOC(=O)/C=C/C(=O)OCC(=O)Nc1ccc([N+](=O)[O-])cc1 | -6 | 4 | -1 | -33* | 9
Cc1ccc(NS(=O)(=O)c2cccc(C(=O)NC3CCN(Cc4ccccc4)CC3)c2)c(C)c1 | . | -20 | -97* | . | .
Cc1c(C(=O)OCC(=O)N2c3ccccc3CC2C)oc2ccccc12 (centres undefined) | 1 | -1 | 27 | -65* | 1
Cc1cc(C)c2c(c1)-c1c(ssc1=S)C(C)(C)N2C(=O)CSc1nncn1C | 4 | -3 | -22 | 14 | 39*
CCOC(=O)/C(=C\c1ccc(OC(F)F)cc1)C1=Nn2c(nnc2-c2ccc(Cl)cc2)SC1 | 5 | -9 | -90* | -4 | 4
CCCn1c(CCC(=O)Nc2cc(OC)cc(OC)c2)nc2cccnc21 | 0 | -6 | . | -9 | 1
COc1ccc(S(=O)(=O)/N=C2/C=CC(=O)C(C)=C2C)cc1 | -9 | 7 | -13 | 5 | 3
O=C(NCCCn1ccnc1)c1cc2ccccc2oc1=O | -4 | 2 | 19 | 0 | 1
O=C(O)c1cccc(-c2ccc(/C=N/Nc3ccc([N+](=O)[O-])cc3)o2)c1 | 3 | -5 | -27 | 4 | 103*
CCN(CC)c1ccc(/C=C(\C#N)C(=O)NCc2ccccc2)cc1 | -8 | -10 | 13 | 0 | 58*
CCOc1ccc(OCC)c(Nc2nc3ccc(C(=O)c4ccccc4)cc3n3cnnc23)c1 | -1 | -5 | . | -7 | 1
CCOC(=O)[C@H]1[C@H]2COc3ccc(Br)cc3[C@@H]2N2C(=O)c3cc(OC)c(OC)cc3NC(=O)[C@@]12C | 6 | 5 | 6 | -1 | 1
O=C(Nc1cccc(CNCCc2c[nH]c3ccccc23)c1)c1ccccc1Cl | -7 | -13 | -96* | -41* | 32*
Cc1ccc(C)c(S(=O)(=O)Nc2ccccc2C(=O)Nc2ccccc2N2CCOCC2)c1 | -1 | -4 | -57* | . | 0
CC(=O)c1cccc(NS(C)(=O)=O)c1 | 8 | 1 | 17 | 0 | -2
COC(=O)c1cc2c(=O)c3ccccc3oc2nc1/C=C/N(C)C | -2 | 12 | 16 | 1 | 76*
Cc1ccc(-c2cc(C(F)(F)F)n3nc(C(=O)Nc4sc5c(c4C#N)CCC(C)C5)cc3n2)cc1 (centres undefined) | -6 | 10 | . | -37* | 0
CCN1CCN(c2cc(C)c3cc(NC(=O)c4cccnc4Cl)ccc3n2)CC1 | 1 | -3 | -13 | -11 | 0
S=C(Nc1ccccc1Cl)N1CCCCC1 | -2 | -5 | 13 | 5 | 4
COC(=O)c1cc2ccsc2n1CC(=O)Nc1cc(C)cc(C)c1 | -5 | -15 | -74* | 2 | 5
COC(/C=C/Nc1ccc(Cl)cc1)=C(C#N)C#N | -7 | -2 | 7 | -31* | 4
CC(C)c1cc(C(=O)NNC(=S)NC2CCCCC2)cs1 | 1 | -20 | -53* | -2 | 1
C=CCn1c(SCC(=O)/C(C#N)=C(\C)N)nnc1C1CCCCC1 | -8 | -5 | 2 | -75* | 2
CCOc1ccccc1CN(CCc1ccc2c(c1)OCO2)Cc1cc(OC)c(OC)cc1OC | -5 | 6 | . | -20 | 1
COc1ccc2cc3cc(C(=O)NC4CC4)sc3nc2c1 | -6 | -4 | -18 | 7 | 3
CCc1nn(CC(=O)N2CCN(c3cccc(C(F)(F)F)c3)CC2)c(=O)c2cccn12 | -5 | -7 | . | -41* | 24

Source: PubChem (National Center for Advancing Translational Sciences (NCATS))
